Most compounds without a hit are left out; they make up all but 3.4% or so of the library.
GPR151 activ = activators of human GPR151. Q8TDV0. PathHunter beta-arrestin GPR151 cells, luminescence. activation, % at 11.2 µM. 1% of 650,000 active. AID 1508602; in the data active = activation above about 4.9%;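 note: 0% = median of compound wells and 100% = cells with positive control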
Target sequence (Q8TDV0 whole entry, looked up): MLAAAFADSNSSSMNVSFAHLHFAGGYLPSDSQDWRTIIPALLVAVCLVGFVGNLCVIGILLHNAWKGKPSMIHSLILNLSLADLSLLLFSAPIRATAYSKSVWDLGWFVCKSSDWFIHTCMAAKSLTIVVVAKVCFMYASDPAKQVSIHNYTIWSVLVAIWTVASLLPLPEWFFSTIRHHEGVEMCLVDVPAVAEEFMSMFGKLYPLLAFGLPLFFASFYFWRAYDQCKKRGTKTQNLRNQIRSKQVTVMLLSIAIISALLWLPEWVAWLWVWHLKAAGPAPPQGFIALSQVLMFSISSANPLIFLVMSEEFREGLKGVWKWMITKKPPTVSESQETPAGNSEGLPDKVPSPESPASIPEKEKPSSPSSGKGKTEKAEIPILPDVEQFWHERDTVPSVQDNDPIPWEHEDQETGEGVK
FBW7 act = activators of human E3 ligase FBW7. 0.13% of 650,000 active. normalized activity (activation), % at 26.1 µM. AlphaScreen FBW7–phospho-cyclin E peptide binding, activator screen; in the data active = normalized activity above about 1.9%;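 note: purified mutant Fbw7 with reduced substrate affinity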
MITF primary = human MITF inhibition, primary screen; AlphaScreen MITF homodimerization, bead proximity signal; 0.91% of 650,000 active; O75030; AID 1259374; inhibition, % at 2.6 µM; in the data active = inhibition above about 50%;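 note: 0% = vehicle wells with protein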
TEAD-YAP block = TEAD-YAP interaction inhibition. HEK-TIYL cells, TEAD-Gal4/YAP UAS-luciferase luminescence. AID 1259422. inhibition, % at 9.12 µM. 1.4% of 640,000 active; in the data active = inhibition above about 32%;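 note: 0% = median of test compound wells and 100% = reference inhibitor wells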
GPR151 conf act = confirmation of human GPR151 activators | shares compounds with GPR151 activ | GPR151 PathHunter beta-arrestin cells, luminescence, 90 min; % of EA-reagent control over plate median | activation, % at 11.2 µM | 6,700 tested, under 10 active;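 active = mean percent activation across replicates above the confirmation screen cutoff of 4.91%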
GPR119 ag = counter-screen for GPR151 activators: effect on human GPR119; shares compounds with GPR151 activ; GPR119 PathHunter beta-arrestin cells, luminescence, 90 min; 0 = compound-well median, 100 = enzyme-acceptor control; activation, % at 11.2 µM; 0.3% of 6,700 active;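 active = mean percent activation in the counterscreen above 29.09%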;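 note: counterscreen on off-target GPR119 to flag nonselective hits from the GPR151 activator screen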
Starred values were filed as active, the others as inactive.

For COc1ccccc1CNc1nc2ccccc2n1CCN1CCOCC1 the results were GPR151 activ 1, FBW7 act 0, MITF primary -12 and TEAD-YAP block -26.
Screening Cn1c(=O)c2c(SCC(=O)Nc3nccs3)nc(-c3ccco3)nc2n(C)c1=O returned GPR151 activ 0, FBW7 act 0, MITF primary 16 and TEAD-YAP block 0.
For CC(=O)Nc1ccc(S(=O)(=O)Nc2sc3c(c2C(N)=O)CCC(C)C3)cc1 (configuration not stated) the results were GPR151 activ -1, FBW7 act 0, MITF primary 3 and TEAD-YAP block 6.
`CC1(CCC(=O)N2CCC(n3nccc3NC(=O)CCOc3ccccc3)CC2)CC1` gave GPR151 activ 2, FBW7 act 0, MITF primary 7 and TEAD-YAP block 1.
`CCN(CCn1cccn1)c1nc2nonc2nc1NCc1ccccc1` gave GPR151 activ 6.5*, FBW7 act 0, MITF primary 8, TEAD-YAP block -4, GPR151 conf act 0 and GPR119 ag 2.
CCC(C)NC(=O)CN(c1cccc(C(F)(F)F)c1)S(=O)(=O)c1ccccc1 (configuration not stated) was read as GPR151 activ 10.0*, FBW7 act 0, MITF primary -10, TEAD-YAP block 6, GPR151 conf act 0 and GPR119 ag 3.
CCCS(=O)(=O)N1CC(=O)N(c2ccccc2CC)C(C)(C(=O)NC2CCCCC2)C1 (configuration not stated) was read as GPR151 activ 0, FBW7 act 0, MITF primary 8 and TEAD-YAP block -1.
For C#C[C@]1(OC(C)=O)CC[C@H]2[C@@H]3CCC4=CC(=O)CC[C@@H]4[C@H]3CCC21C (some centres not stated) the results were GPR151 activ 9.3*, FBW7 act 0, MITF primary -1, GPR151 conf act -1 and GPR119 ag -4.
`COc1ccc(OC)c(/C=C/c2[nH]c(=O)[nH]c(=O)c2[N+](=O)[O-])c1` gave GPR151 activ 2, FBW7 act 0, MITF primary 3 and TEAD-YAP block -1.
C=CCNc1nc(Cl)nc(NCCC2=CCCCC2)n1 was read as GPR151 activ 5.1*, FBW7 act 0, MITF primary 0, TEAD-YAP block -5, GPR151 conf act -1 and GPR119 ag -12.
`NNC(=O)CCNC(=O)c1cccc([N+](=O)[O-])c1` gave GPR151 activ -1, FBW7 act 0, MITF primary -9 and TEAD-YAP block -8.
For CC1CN(CC(=O)NC2CCOCC2)Cc2ccccc2O1 (configuration not stated) the results were GPR151 activ 2, FBW7 act 0, MITF primary 4 and TEAD-YAP block 0.
COc1ccc(/C(C)=N\NC(=O)COc2ccc(C)cc2C)cc1OC was read as GPR151 activ 1, FBW7 act 0, MITF primary 4 and TEAD-YAP block 4.
For Cc1ccc(S(=O)(=O)NCCOC23CC4CC(CC(C4)C2)C3)cc1C the results were GPR151 activ 1, FBW7 act 0, MITF primary -15 and TEAD-YAP block -11.
Screening Cc1c(Cl)cccc1NC(=O)/C=C/c1ccc(Cl)cc1 returned GPR151 activ 0, FBW7 act 0, MITF primary -7 and TEAD-YAP block -13.
Screening CCOC(=O)CN1C(=O)N[C@@H](c2cccc(C(F)(F)F)c2)C(C(C)=O)=C1C returned GPR151 activ 10.0*, FBW7 act 0, MITF primary 4, GPR151 conf act 1 and GPR119 ag 12.
Screening Cc1cc2nc(C3CCCN3C(=O)CC3(C)C(=O)N=C4C=CC=CN43)[nH]c2cc1C (configuration not stated) returned GPR151 activ 8.0*, FBW7 act 1, MITF primary 20, TEAD-YAP block 4, GPR151 conf act -1 and GPR119 ag 0.
Screening CN(C)CCNC(=O)c1cc2c(s1)-c1ccccc1SC2 returned GPR151 activ -3, FBW7 act 0, MITF primary 1 and TEAD-YAP block -33.
`O=C(Nc1ccccc1)NC1c2ccccc2Oc2ccccc21` gave GPR151 activ 6.6*, FBW7 act 0, MITF primary 2, TEAD-YAP block -14, GPR151 conf act 0 and GPR119 ag -2.
Cc1ccc(CN(C(=O)c2ccccc2F)C2CCS(=O)(=O)C2)cc1 (configuration not stated) was read as GPR151 activ 0, FBW7 act 0, MITF primary -2 and TEAD-YAP block 11.
`C/C(=N/NC(=O)COc1cccc(Cl)c1)c1cccc([N+](=O)[O-])c1` gave GPR151 activ 6.6*, FBW7 act 0, MITF primary -12, TEAD-YAP block -2, GPR151 conf act 0 and GPR119 ag 2.
`c1ccc(Oc2ccc(-c3[nH]c(-c4ccccc4)nc3-c3ccccc3)cc2)cc1` gave GPR151 activ 5.3*, FBW7 act 0, MITF primary 5, TEAD-YAP block 0, GPR151 conf act 1 and GPR119 ag 5.
Screening COc1cc([N+](=O)[O-])ccc1NC(=S)NCc1ccco1 returned GPR151 activ -3, FBW7 act 0, MITF primary 15 and TEAD-YAP block 8.
For Cc1ccccc1C(=O)NC(=S)Nc1ccc(Cc2ccncc2)cc1 the results were GPR151 activ 19*, FBW7 act 0, MITF primary 19, TEAD-YAP block 8, GPR151 conf act 0 and GPR119 ag -16.
`O=C(O)c1ccc(-c2nc(-c3ccccc3)c(-c3ccc(C(=O)c4ccccc4)cc3)[nH]2)cc1` gave GPR151 activ 0, FBW7 act 0, MITF primary 5 and TEAD-YAP block 1.
CC1(C(=O)NC2CCCCCC2)CN(S(C)(=O)=O)CC(=O)N1c1ccc(Cl)cc1 (configuration not stated) was read as GPR151 activ 7.7*, FBW7 act 0, MITF primary 0, TEAD-YAP block -3, GPR151 conf act -1 and GPR119 ag -12.
Screening C=CCOC(=O)C1=C(C)N2CCSC2=C(C#N)C1c1ccco1 (configuration not stated) returned GPR151 activ 5.1*, FBW7 act 0, MITF primary 6, TEAD-YAP block -12, GPR151 conf act 2 and GPR119 ag 7.
`CCn1nc(C)c(CNCc2cn[nH]c2-c2ccc(OC)c(F)c2)c1C` gave GPR151 activ 5.4*, FBW7 act 0, MITF primary 10, TEAD-YAP block 7, GPR151 conf act 0 and GPR119 ag -5.
For CO[C@H]1COC(=O)C/C=C/[C@H](C)[C@@H](OC)COC(=O)[C@@H](C)COC(=O)C/C=C/[C@@H]1C the results were GPR151 activ 6.0*, FBW7 act 0, MITF primary -15, GPR151 conf act 0 and GPR119 ag 14.
COc1ccc(-c2nc(SCC(=O)O)c3c(=O)n(C)c(=O)n(C)c3n2)cc1 was read as GPR151 activ -1, FBW7 act 0, MITF primary -15 and TEAD-YAP block -6.
Screening O=C(NCCCN1CCCC1)c1cc2c(s1)-c1ccccc1SC2 returned GPR151 activ 6.0*, FBW7 act 0, MITF primary 12, TEAD-YAP block -5, GPR151 conf act -1 and GPR119 ag -17.
For CC(C)(C)NC(=O)COc1ccccc1[N+](=O)[O-] the results were GPR151 activ 1, FBW7 act 0, MITF primary -2 and TEAD-YAP block 3.
